# Results published in PubChem BioAssay AID504466 (National Center for Advancing Translational Sciences (NCATS), 2011).
# About 4,200 (1.3%) of roughly 330,000 compounds were called active. Entries that show only a call come without a potency. Another 6% or so got no clear call; they are omitted. The sample holds actives, similar compounds and a random draw of the others, so the mix is not that of the screen. The call rests on the fitted dose curve; in most records, active means well fitted activation curve with a large enough effect; inconclusive means small, poorly fitted or top-dose-only effect; inactive means no such curve, though single readings can be large or run the other way.
# Assay: qHTS screen for small molecules that induce genotoxicity in human embryonic kidney (HEK293T) cells expressing luciferase-tagged ELG1; further: nearly all actives have a fitted effect of over 60% in size
# Settings: HEK293T ELG1-luciferase reporter, luminescence, 16 h; series mostly up to 46 µM
# Text: NIH Molecular Libraries Probe Production Network [MLPCN] NIH Chemical Genomics Center [NCGC] MLPCN Grant: 1 R03 MH092164-01 Assay Provider: Kyungjae Myung, NHGRI, NIH Keywords: MLPCN, qHTS, NCGC, genotoxicity, cancer Assay Overview: Cancer cells divide rapidly compared to normal cells in the body. During cell division, cancer cells need to duplicate their genome by DNA replication. The failure of genome duplication leads to cancer cells' death. Therefore, inhibitors of DNA replication could specifically kill cancer cells. Based on this concept, many chemotherapeutic agents were developed and have been used to treat cancer patients. However, there are a limited number of agents available in the clinical setting, and some of those that do exist have low efficacy and severe side effects. Therefore, if we can find the compounds that effectively block DNA replication either by directly damaging DNA or by inhibiting other cellular mechanisms, the options for cancer treatment will be broadened. With this in mind, we developed a quantitative high-throughput ELG1-luciferase reporter gene assay. Since the level of human ELG1 protein is enhanced in response to genetic stresses, increases in luciferase activity can be used to identify compounds that cause genetic stress.
# Assay Protocol Summary: For genotoxicity screening, 2,000 cells in 5 uL/well were dispensed into white, solid-bottom 1536-well plates using a solenoid-based dispenser. Following transfer of 23 nL compound or DMSO vehicle by a pin tool, the plates were incubated 16 hr at 37 °C and 5% CO2. 5 ul ONE-Glo (Promega) was then added to each plate and following a 30 min incubation at room temperature, luciferase activity was quantified on a ViewLux CCD-based plate reader.
# Potency means the concentration at half of the fitted maximal effect.
row,Structure (SMILES),Potency
1,COC(=O)c1c(NC(C)=O)sc(C(=O)Nc2ccccc2OC)c1C,inactive
2,COC(=O)c1ccc(NC(=O)c2ccco2)cc1,20.6 µM (active)
3,Cc1cc(C)nc(Nc2ncn[nH]2)n1,inactive
4,CC(C)c1ccc(C(=O)NCCCc2ccccc2)cc1,18.4 µM (active)
5,COc1ccc(-c2nnc3ccc(SCc4ccccc4)nn23)cc1,inactive
6,CC(=O)Nc1ccc(NC(=S)NC(=O)/C=C/c2ccccc2)cc1,inactive
7,COc1cc2ccccc2cc1C(=O)Nc1ccncc1,16.4 µM (active)
8,O=C(Nc1ccc2c(c1)OCO2)c1ccc(N2C(=O)c3ccccc3C2=O)cc1,inactive
9,O=C(Nc1ncccc1O)c1ccc(S(=O)(=O)N2CCCC2)cc1,inactive
10,CC1CCCCC12NC(=O)N(CC(=O)OCc1c(F)cccc1Cl)C2=O (stereo unspecified),inactive
11,C/C(=N\NC(=O)Cc1ccc(F)cc1)c1ccc(F)cc1,inactive
12,NC(=O)c1c(NC(=O)c2ccccc2)sc2c1CCCC2,8.2 µM (active)
13,CC(Sc1nncn1C)C(=O)NCCC1=CCCCC1 (stereo unspecified),inactive
14,N#Cc1ccccc1NC(=O)c1cccc(COc2ccc(Cl)cc2Cl)c1,0.461 µM (active)
15,COc1ccc(N(Cc2ccccc2)S(=O)(=O)c2cccc(C(=O)O)c2)cc1,inactive
16,O=C(NCc1ccccc1Cl)c1csc2c1CCCCC2,inactive
17,C=CC[C@@H](CC(=O)N[C@H](CO)Cc1ccccc1)C(=O)N[C@H](C)COC(=O)[C@@H](CC=C)Cc1ccc(F)cc1,inactive
18,COc1ccc(-c2nc3cnccn3c2NC2CCCCC2)cc1-c1cccc(Cl)c1,inactive
19,CC(C)C(NC(=O)c1c(F)cccc1F)C(=O)NNC(=O)c1ccccc1 (stereo unspecified),inactive
20,CC(=O)c1sc(N)nc1C,inactive
21,Cc1ccc(C)c(NC(=O)CN(C)C(=O)COc2ccc3ccccc3c2)c1,inactive

row,Structure (SMILES),Potency
1,O=C(c1cc(-c2ccc(O)cc2)on1)N1CCCc2ccccc21,inactive
2,CN1CCN(c2ccc(NC(=O)c3ccccc3)cc2)CC1,10.3 µM (active)
3,CC[C@]12c3[nH]c4ccc(Cl)cc4c3CCN1C(=O)[C@@H](CC(=O)NCCCOC)C[C@@H]2C(=O)N1CCN(C(=O)C2CC2)CC1,inactive
4,COc1ccc2oc(=O)c(C(=O)NCc3ccccn3)cc2c1,inactive
5,Cc1nn(C(=O)c2ccoc2C)c(N)c1-c1ccccc1,13 µM (active)
6,Cc1noc(C)c1C(=O)OC(C)C(=O)Nc1ccc2c(c1)OCO2 (stereo unspecified),inactive
7,Cc1ccccc1Nc1nc(N)nc(CSc2ccccc2)n1,9.2 µM (active)
8,CCOC(=O)c1c(N)nn(C(=O)c2ccccc2)c1-c1ccccc1,inactive
9,CN(c1ccccc1)S(=O)(=O)c1ccc(C(=O)N2CCN(c3ccccc3Cl)CC2)cc1,inactive
10,CCS(=O)(=O)Nc1cccc(-c2cc(-c3ccccc3)c3cc(C)ccc3n2)c1,inactive
11,O=C1C=CN2CCCC2CC1 (stereo unspecified),inactive
12,COc1ccc(/C=C(\C#N)C(=O)ONC2=NCCCCC2)cc1,inactive
13,Cc1cccc(-n2ncc3c(N4CCc5ccccc54)ncnc32)c1,2.59 µM (active)
14,Cc1c(C(=O)Nc2ccccc2)sc2nc3n(c(=O)c12)CCCCC3,inactive
15,COc1ccc(S(=O)(=O)N2CCOCC2)cc1NC(=O)c1ccc(OCC(C)C)c(OC)c1,inactive
16,COc1cc(OC)cc(C(=O)NNC(=O)Cc2cccs2)c1,inactive
17,N#Cc1nc(-c2cccc3ccccc23)oc1N,inactive
18,CCCc1cc(C(=O)Nc2ccc(Cl)cn2)cs1,2.31 µM (active)
19,CC[C@]12c3[nH]c4ccc(OC)cc4c3CCN1C(=O)C(CC(=O)NCCN1CCOCC1)C[C@@H]2C(=O)N1CCN(C(=O)C2CC2)CC1 (stereo partly specified),inactive
20,Cn1c(N)c(C(=O)COC(=O)c2ccc3ccccc3c2)c(=O)n(C)c1=O,inactive
21,Cc1cc(=O)oc2cc(OCCC[n+]3ccccc3)ccc12,inactive

row,Structure (SMILES),Potency
1,Clc1ccc(Nc2nc(-c3cccs3)cs2)nc1,1.16 µM (active)
2,C=CCn1c(SCc2c(C)noc2C)nc2sc3c(c2c1=O)CCC(C)C3 (stereo unspecified),inactive
3,COc1cccc(NC(=O)COc2cccnc2[N+](=O)[O-])c1,inactive
4,CCc1ccc(C(=O)COC(=O)c2ccco2)cc1,23.1 µM (active)
5,Cc1cc(/C=C2/NC(=O)NC2=O)c(C)n1-c1cccnc1,inactive
6,Cc1nccn1CC(=O)N/N=C/c1ccc(O)c(O)c1,inactive
7,Cn1nnnc1SCC(=O)Nc1sccc1C(N)=O,inactive
8,COc1ccc(C2(c3ccc(OC)cc3)NC(=O)N(CC(=O)Nc3cc(C)on3)C2=O)cc1,inactive
9,O=C(Nc1ccccc1N1CCOCC1)c1csc2c1CCCC2,inactive
10,CC(=O)Nc1ccc(S(=O)(=O)NCC(=O)OCC(=O)c2ccc[nH]2)cc1,inactive
11,Cc1ccc(C(=O)COc2cccc(NC(=O)c3ccco3)c2)cc1,inactive
12,O=C(/C=C/c1ccc2c(c1)OCO2)NCc1cn2cc(Cl)ccc2n1,inactive
13,COCCNC(=O)COc1ccccc1C,inactive
14,O=C(Nc1cccc(S(=O)(=O)N2CCCCC2)c1)c1cncc(Br)c1,inactive
15,COc1ccc(OCc2cc(C(=O)NCC3(C)COC3)no2)c(Cl)c1,inactive
16,Cc1csc(=O)n1CC(=O)Nc1ccc(S(C)(=O)=O)cc1,inactive
17,CC(C)NC(=O)Nc1cccc2c1O[C@@H](CN(C)S(=O)(=O)c1ccc(F)cc1)[C@@H](C)CN([C@H](C)CO)C2=O,inactive
18,O=C(Nc1ccccc1N1CCN(C(=O)c2ccccc2)CC1)c1ccc2c(c1)OCO2,inactive
19,O=C(Nc1cc(S(=O)(=O)Nc2ccc(Cl)cc2)ccc1O)c1ccc(F)cc1F,inactive
